A number with no mark means an inactive call. Activity calls are given as the source filed them. The call rests on the fitted dose curve; in most records, active means well fitted curve in the direction sought with a large enough effect in the repeat runs; inconclusive means weak or mixed curves; inactive means flat fitted curve, though single readings scatter.
Test: qHTS assay to test for compound auto fluorescence at 535 nm (green) in HEK293 cell free culture (AID 720682)
Details: cell-free medium, green autofluorescence 485/535 nm; series mostly up to 91.3 µM; activity change: at the top concentration
Text: U.S. Tox21 Program National Center for Advancing Translational Sciences [NCATS] NIH Chemical Genomics Center [NCGC] U.S. Environmental Protection Agency [EPA] National Institutes of Environmental Health Sciences [NIEHS] National Toxicology Program [NTP] U.S. Food and Drug Administration [FDA] Tox21 Assay Overview: Compound auto fluorescence often interferes with screening of the compound library against various biological targets and signaling pathways. Some of these compounds may have fluorophoric properties. Such properties may interfere with the assay outputs resulting in false positives and/or negatives. To decrease such complications and ensure the compound activities are relevant in terms of biological response, the Tox21 10K compound library was screened for auto fluorescence. From the fluorophores used as reporter signals in our screening assays, the auto fluorescence equivalencies of compounds against three fluorophores have been evaluated: Triamterene, Fluorescein and Rose Bengal sodium for blue, green and red fluorescence, respectively. The fluorescence intensities were measured using Excitation/Emission wavelengths at 405/460nm, 485/535nm and 540/590nm for blue, green and red labels, respectively. This assay includes the green fluorescence data.
Tox21 Assay Protocol Summary: 5 uL of culture medium (DMEM containing 10% FBS) per well was dispensed into black wall/clear bottom 1536-well plates using a Multidrop Combi Dispenser (ThermoFisher Scientific, Waltham, MA). After 23 nL compound or DMSO vehicle was transferred into assay plate by a pintool work station (Kalypsys, San Diego, CA), fluorescence intensities in the assay plates were measured by an Envision (PerkinElmer, Shelton, CT) plate reader using three labels for measuring blue, green and red fluorescence at […] 460, 535 and 590nm respectively.
On the % scale 0 is the no-effect control and ±100 the full control effect; potency means the concentration at half of the fitted maximal effect; tags describe the fitted curve by direction and shape or compound fluorescence and quenching.

| Structure (SMILES) | activity change | Potency |
| --- | --- | --- |
| CCCCCCCC/C=C\CCCCCCCC(=O)OCCOC(=O)CCCCCCC/C=C\CCCCCCCC | 0.0409% [at 95.7 µM, stronger effect = higher value] | – |
| COC(=O)CC(C)CCC=C(C)C (stereo not given) | -0.0046% | – |
| CCCCOc1ccc(C(=O)CCN2CCCCC2)cc1 | -0.0432% [at 18.6 µM, stronger effect = higher value] | – |
| CCCC(CC)CCCCCCCN (stereo not given) | 0.0006% [at 95.7 µM, stronger effect = higher value] | – |
| CN(C)c1ccc(N=Nc2ccccc2C(=O)O)cc1 | -0.006% | – |
| Cn1cnc2ncnc(N)c21 | 0.0011% [at 46 µM, stronger effect = higher value] | – |
| COc1cccc(CCc2ccccc2OCC(CN(C)C)OC(=O)CCC(=O)O)c1 (stereo not given) | -0.0173% [at 46 µM, stronger effect = higher value] | – |
| C=CC(=O)OCCOCC(CC)(COCCOC(=O)C=C)COCCOC(=O)C=C | -0.0063% [at 95.7 µM, stronger effect = higher value] | – |
| C[n+]1c2cc(N)ccc2cc2ccc(N)cc21 (tested in a mixture with another compound) | – | 12.6 µM [fluorescent] (active) |
| CCCCCCCCCCCCCCNCCO | 0.0296% [at 46 µM, stronger effect = higher value] | – |
| CCCCCCCCCCCCCC[n+]1ccccc1 | -0.0151% | – |
| CN(Cc1cc(Br)cc(Br)c1N)C1CCCCC1 | 0.0153% [at 46 µM, stronger effect = higher value] | – |
| CCCCCCCOC(=O)c1ccc(O)cc1 | – | inactive |
| Cc1cc(Nc2ccc(O)cc2)ccc1N | -0.0897% | – |
| Nc1ncnc2c1ncn2[C@@H]1O[C@H](COP(=O)(O)O)[C@@H](O)[C@H]1O | 0.0198% [at 46 µM, stronger effect = higher value] | – |
| Cc1oc(-c2ccccc2)nc1CCOc1ccc(C[C@H](Nc2ccccc2C(=O)c2ccccc2)C(=O)O)cc1 | 0.108% | – |
| CC(C)(C)CC(C)(C)c1ccccc1O | 0.0621% | – |
| O=C(O)c1cccc(Cl)n1 | 0.106% | – |
| CN(C)CCCN1c2ccccc2CCc2ccccc21 | – | inactive |
| CCNc1nc(NC(C)CC)nc(OC)n1 (stereo not given) | 0.0019% | – |

| Structure (SMILES) | activity change | Potency |
| --- | --- | --- |
| CC(C)(c1cc(Br)c(O)c(Br)c1)c1cc(Br)c(O)c(Br)c1 | – | inactive |
| CC(CN(C)C)CN1c2ccccc2CCc2ccccc21 (stereo not given) | -0.0046% [at 18.6 µM, stronger effect = higher value] | – |
| c1cc2c3c(c1)ccc1cccc(c13)C2 | -0.0098% [at 95.7 µM, stronger effect = higher value] | – |
| CCO[Si](CCCSSSSCCC[Si](OCC)(OCC)OCC)(OCC)OCC | 0.0077% | – |
| Brc1ccccc1-c1ccccc1 | 0.173% | – |
| CNC(=S)NN | -0.0328% | – |
| COc1cc(C=C2CCC/C(=C\c3ccc(O)c(OC)c3)C2=O)ccc1O | 0.17% [at 46 µM, stronger effect = higher value] | – |
| CC(C)(C)c1cc(/C=C2\SC(=N)NC2=O)cc(C(C)(C)C)c1O | 3.77% | – |
| Nc1cc(Cl)c([N+](=O)[O-])cc1O | 0.0336% | – |
| CN1[C@@H]2CC[C@H]1CC(OC(=O)C(CO)c1ccccc1)C2 (stereo not given in full) | – | inactive |
| Oc1ccc(-c2ccc(O)cc2)cc1 | -0.0395% | – |
| O=C(Oc1ccccc1)c1cccc(C(=O)Oc2ccccc2)c1 | -0.0679% | – |
| C[C@H]1O[C@@H](O[C@H]2[C@@H](O)C[C@H](O[C@H]3[C@@H](O)C[C@H](O[C@H]4CC[C@@]5(C)[C@H](CC[C@@H]6[C@@H]5C[C@@H](O)[C@]5(C)[C@@H](C7=CC(=O)OC7)CC[C@]65O)C4)O[C@@H]3C)O[C@@H]2C)C[C@H](O)[C@@H]1O | – | inactive |
| CCCCCCCCCCCCCOP(=O)(O)O | -0.0732% | – |
| COc1cc(C(C)C)c2c(c1)S(=O)(=O)N(COc1cc(=O)n3cccc(OCCN4CCCCC4)c3n1)C2=O | -0.182% [at 18.6 µM, stronger effect = higher value] | – |
| Clc1ccccc1CN1CCc2sccc2C1 | 0.023% [at 46 µM, stronger effect = higher value] | – |
| COC(=O)CC#N | 0.0036% [at 95.7 µM, stronger effect = higher value] | – |
| C[C@@]12C(=O)OC(=O)[C@]1(C)C1CCC2O1 | -0.057% [at 18.6 µM, stronger effect = higher value] | – |
| c1cc(OCC2CO2)cc(OCC2CO2)c1 (stereo not given) | 0.0422% | – |
| CCCCCCCCCCCCCCCC | -0.0411% | – |
